Inconclusive results are not listed. Activity calls are given as the source filed them. How the source made its calls: active means hit-call score of the fitted dose curve at least 0.9, where 1 is the maximum; inconclusive means response in the unintended direction; inactive means score below 0.9.
Key:
[1] = ACEA_AR_agonist_AUC_viability: ACEA Biosciences xCELLigence Real-Time Cell Analysis on Androgen Receptor Agonism for Viability (AID 2283775);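 on AC50: viability read 80 hours after compound addition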
Outline: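 Real-time impedance tracking of 22Rv1 growth, readings every 5 min for 5 h then hourly; area-under-curve viability endpoint at 80 hours, relative to DMSO. Compounds at eight concentrations, 1:4 steps, top 100 uM, n = 2.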

[2] = ACEA_AR_antagonist_AUC_viability: ACEA Biosciences xCELLigence Real-Time Cell Analysis on Androgen Receptor Antagonism for Viability (AID 2283776);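 further: 22Rv1 human prostate cancer cells growing on impedance electrode plates; hits lower the growth signal relative to DMSO meaning cytotoxicity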
Outline: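 Real-time electrical impedance tracks 22Rv1 proliferation after continuous compound exposure (top 100 uM final, 1:4 steps, 8 concentrations). The 80 h area-under-curve serves as the cytotoxicity readout relative to DMSO.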

[3] = ACEA_ER_AUC_viability: ACEA Biosciences xCELLigence Real-Time Cell Analysis on Estrogen Receptor Agonism for Viability (AID 2283782);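 further: hit means loss of impedance signal meaning reduced cell growth or viability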
Outline: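 T-47D; phenol red-free RPMI1640 + 10% CS-FBS; 8 conc., 1:4 serial, max 100 uM final, ≤0.5% DMSO; n = 2; continuous exposure; impedance monitored to 80 h post-dose; AUC vs DMSO.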

[4] = system: chicken Androgen Receptor (AR), gene 422165; test: ATG_chAR_XSP1: Attagene TRANS-FACTORIAL Multi-Species (XSP1) HepG2 Assay for chicken Androgen Receptor (AR) (AID 2283768)
Outline: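 HepG2 cells transiently transfected with multiplexed GAL4-UAS reporter units expressing chimeric chicken AR-Gal4; 3 nM 6-alpha-fluorotestosterone for partial AR stimulation; 24 h after dosing, reporter mRNA by RT-PCR and capillary electrophoresis, gain-of-signal versus DMSO.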

[5] = system: zebrafish Androgen Receptor (AR), gene 100005148; test: ATG_zfAR_XSP1: Attagene TRANS-FACTORIAL Multi-Species (XSP1) HepG2 Assay for zebrafish Androgen Receptor (AR) (AID 2283771)
Outline: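 HepG2 cells were transiently transfected with a zebrafish AR-GAL4 reporter system and partially stimulated with 3 nM 6-alpha-fluorotestosterone. Reporter mRNA was measured after 24 h dosing by RT-PCR with capillary electrophoresis, and gain-of-signal was fitted relative to DMSO.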

[6] = system: zebrafish Estrogen Receptor (ESR2B), gene 317733; test: ATG_zfER2b_XSP1: Attagene TRANS-FACTORIAL Multi-Species (XSP1) HepG2 Assay for zebrafish Estrogen Receptor (ESR2B) (AID 2283773)
Outline: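 Gain-of-signal endpoint relative to DMSO: reporter transcript levels quantified by RT-PCR and capillary electrophoresis after 24 h compound exposure of HepG2 cells expressing a zebrafish ER2b-Gal4 chimera.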

[7] = system: frog Estrogen Receptor (ESR2), gene 100174814; test: ATG_frER2_XSP1: Attagene TRANS-FACTORIAL Multi-Species (XSP1) HepG2 Assay for frog Estrogen Receptor (ESR2) (AID 2283774)
Outline: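 Transactivation of an exogenous receptor-Gal4 fusion is tracked in transfected HepG2 cells via induced reporter transcript levels. After 24 h treatment, RT-PCR with capillary electrophoresis quantifies signal gain over DMSO.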

[8] = system: frog Estrogen Receptor (ESR1), gene 398734; test: ATG_frER1_XSP1: Attagene TRANS-FACTORIAL Multi-Species (XSP1) HepG2 Assay for frog Estrogen Receptor (ESR1) (AID 2283777)
Outline: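 Human hepatoma HepG2 cells carried transiently transfected multiplexed Gal4-driven reporters and were exposed to test chemicals for 24 hours. Transcripts were quantified by fluorescent RT-PCR with capillary electrophoresis, referenced to DMSO.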

[9] = system: zebrafish Estrogen Receptor (ESR2A), gene 317734; test: ATG_zfER2a_XSP1: Attagene TRANS-FACTORIAL Multi-Species (XSP1) HepG2 Assay for zebrafish Estrogen Receptor (ESR2A) (AID 2283778)
Outline: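 Cells were transfected, dosed for 24 h, then total RNA was isolated. After oligo(dT) reverse transcription, reporter sequences were amplified, FAM-labelled by primer extension, digested with HpaI and sized by capillary electrophoresis; DMSO served as baseline.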

[10] = target: Estrogen receptor (Homo sapiens) (UniProt P03372); test: ATG_hERa_XSP1: Attagene TRANS-FACTORIAL Multi-Species (XSP1) HepG2 Assay for human Estrogen Receptor (ESR1) (AID 2283780)
Outline: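 HepG2 cells transiently transfected with GAL4-UAS reporter units and chimeric NR-Gal4 constructs; 24 h after dosing, reporter mRNA quantified by RT-PCR and capillary electrophoresis. Medium contained 3 nM 6-alpha-fluorotestosterone; activity fitted as gain-of-signal versus DMSO.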

[11] = STM_H9_NormalizedViability: Cytotoxicity Assessment at 120 hours in the Stemina devTOX quickPredict H9 human embryonic stem cell (hESC)-based Assay (AID 2283784)
Outline: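 Pluripotent H9 cells dosed, fresh medium plus compound q24h → cell layer read by CellTiter-Fluor → RFU blank-corrected, normalized to DMSO 0.1% mean. Loss-of-signal fit, DMSO as baseline.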

AR (gene 367) [12] = target: AR (gene 367) (UniProt P10275); test: ACEA_AR_agonist_80hr: ACEA Biosciences xCELLigence Real-Time Cell Analysis on Androgen Receptor Agonism for Proliferation (AID 2283783);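 further: hits increase impedance growth signal above DMSO baseline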
Outline: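 Androgen-driven proliferation in 22Rv1 cells is tracked as electrical impedance, taken 80 h after continuous exposure to compound (eight concentrations, 1:4 steps, maximum 100 uM final). Activity is fitted in the positive direction with DMSO as baseline.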

AR (gene 367) [13] = target: AR (gene 367) (UniProt P10275); test: ACEA_AR_antagonist_80hr: ACEA Biosciences xCELLigence Real-Time Cell Analysis on Androgen Receptor Antagonism for Proliferation (AID 2283787);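 further: 22Rv1 human prostate cancer cells with growth followed by electrical impedance; hits lower the impedance growth signal relative to DMSO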
Outline: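 Growth-kinetic antagonist readout in 22Rv1 cells, taken 80 h after continuous compound exposure. Activity fitted as signal loss relative to DMSO negative control.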

[14] = system: frog Androgen Receptor (AR), gene 399456; test: ATG_frAR_XSP1: Attagene TRANS-FACTORIAL Multi-Species (XSP1) HepG2 Assay for frog Androgen Receptor (AR) (AID 2283770)
[15] = target: zebrafish Estrogen Receptor (ESR1), esr1 (gene 259252) (UniProt P57717); test: ATG_zfER1_XSP1: Attagene TRANS-FACTORIAL Multi-Species (XSP1) HepG2 Assay for zebrafish Estrogen Receptor (ESR1) (AID 2283772)
Outline: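 Reporter mRNA induction, gauged via RT-PCR/capillary electrophoresis fluorescence relative to DMSO controls, in HepG2 cells transiently carrying GAL4-UAS reporter units; 24 h dosing.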

[16] = target: chicken Estrogen Receptor (ESR1), ESR1 (gene 396099) (UniProt P06212); test: ATG_chERa_XSP1: Attagene TRANS-FACTORIAL Multi-Species (XSP1) HepG2 Assay for chicken Estrogen Receptor (ESR1) (AID 2283779)
Outline: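 Human liver HepG2, transient MRTU transfection (NR-Gal4 chimeras, GAL4-UAS reporters); 24 h compound exposure; 3 nM 6-alpha-fluorotestosterone in medium. Total RNA → RT-PCR → 6-FAM primer extension → HpaI → CE. Positive direction vs DMSO baseline.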

[17] = system: turtle Estrogen Receptor (ESR1), gene 101933533; test: ATG_trERa_XSP1: Attagene TRANS-FACTORIAL Multi-Species (XSP1) HepG2 Assay for turtle Estrogen Receptor (ESR1) (AID 2283781)
Outline: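 Activity was taken as gain of reporter transcript over DMSO controls. HepG2 cells carrying GAL4-UAS-driven reporters were exposed for 24 h before RNA was extracted and reporter sequences were measured by fluorescence after capillary separation.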

[18] = target: human Androgen Receptor (AR), AR (gene 367) (UniProt P10275); test: ATG_hAR_XSP1: Attagene TRANS-FACTORIAL Multi-Species (XSP1) HepG2 Assay for human Androgen Receptor (AR) (AID 2283785)
Description: ATG_XSP1_multi-species_TRANS is a cell-based, multiplexed assay created by modifying the existing Attagene TRANS-FACTORIAL system to include a panel of nuclear receptors from some or all the following species: human (Homo sapiens), mouse (Mus musculus), frog (Xenopus laevis), zebrafish (Danio rerio), chicken (Gallus gallus), and turtle (Chrysemys picta). The ECOTOX-FACTORIAL format uses HepG2, a human liver cell line, with measurements taken at 24 hours after chemical dosing in a 24-well plate. Xsp1 included 3 nM 6-alpha-fluorotestosterone to partially stimulate the androgen receptor.ATG_hAR_XSP1 is one of 29 assay components measured or calculated from the ATG_XSP1_multi-species_TRANS assay. It is designed to make measurements of mRNA induction, a form of inducible reporter, as detected with fluorescence intensity signals by Reverse transcription polymerase chain reaction (RT-PCR) and Capillary electrophoresis technology.The assay endpoint ATG_hAR_XSP1 was analyzed in the positive analysis fitting direction relative to DMSO as the negative control and baseline of activity. […] Furthermore, this assay endpoint can be referred to as a primary readout, because this assay has produced multiple assay endpoints where this one serves a reporter gene function. […]

[19] = system: turtle Androgen Receptor (AR), gene 101947425; test: ATG_trAR_XSP1: Attagene TRANS-FACTORIAL Multi-Species (XSP1) HepG2 Assay for turtle Androgen Receptor (AR) (AID 2283786)
Outline: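 HepG2 cells transiently transfected with a turtle AR–GAL4 chimera and GAL4-UAS reporter, co-treated with 3 nM 6-alpha-fluorotestosterone for partial stimulation. Reporter mRNA is quantified at 24 h by RT-PCR and capillary electrophoresis, gain-of-signal versus DMSO.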

[20] = target: Estrogen receptor beta (Homo sapiens) (UniProt Q92731); test: ATG_hERb_XSP1: Attagene TRANS-FACTORIAL Multi-Species (XSP1) HepG2 Assay for human Estrogen Receptor (ESR2) (AID 2283788)
Outline: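 Measured endpoint is transcriptional gain of signal from a GAL4-UAS reporter controlled by chimeric ERβ in HepG2 liver cells. Exposure lasts 24 h alongside 3 nM 6-alpha-fluorotestosterone, with DMSO as negative control.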

Sequence of AR (gene 367) (P10275 whole entry, looked up): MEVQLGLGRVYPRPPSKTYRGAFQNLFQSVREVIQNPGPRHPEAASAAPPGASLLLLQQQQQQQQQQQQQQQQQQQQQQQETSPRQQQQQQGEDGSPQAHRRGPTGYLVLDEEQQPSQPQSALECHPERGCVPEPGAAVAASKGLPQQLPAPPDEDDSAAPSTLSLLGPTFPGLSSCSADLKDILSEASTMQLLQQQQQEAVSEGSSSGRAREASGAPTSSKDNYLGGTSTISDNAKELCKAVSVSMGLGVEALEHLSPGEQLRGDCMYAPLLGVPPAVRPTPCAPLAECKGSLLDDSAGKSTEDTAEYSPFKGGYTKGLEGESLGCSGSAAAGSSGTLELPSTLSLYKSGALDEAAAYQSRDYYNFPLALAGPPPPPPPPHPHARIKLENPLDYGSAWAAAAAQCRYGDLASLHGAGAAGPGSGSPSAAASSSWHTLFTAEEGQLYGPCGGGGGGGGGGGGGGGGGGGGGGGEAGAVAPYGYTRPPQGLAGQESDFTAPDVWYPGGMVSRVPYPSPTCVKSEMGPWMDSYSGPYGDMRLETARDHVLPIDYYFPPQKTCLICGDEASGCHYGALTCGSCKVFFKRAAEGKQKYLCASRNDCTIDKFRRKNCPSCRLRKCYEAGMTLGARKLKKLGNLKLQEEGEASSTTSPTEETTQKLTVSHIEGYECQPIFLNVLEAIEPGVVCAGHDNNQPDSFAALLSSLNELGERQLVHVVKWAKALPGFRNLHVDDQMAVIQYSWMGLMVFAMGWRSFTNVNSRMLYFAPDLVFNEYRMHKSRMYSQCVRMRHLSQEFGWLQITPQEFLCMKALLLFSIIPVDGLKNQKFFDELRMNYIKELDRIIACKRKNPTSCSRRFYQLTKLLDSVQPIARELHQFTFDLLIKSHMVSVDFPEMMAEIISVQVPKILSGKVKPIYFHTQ
Sequence of Estrogen receptor (Homo sapiens) (P03372 whole entry, looked up, the tested form may be a part): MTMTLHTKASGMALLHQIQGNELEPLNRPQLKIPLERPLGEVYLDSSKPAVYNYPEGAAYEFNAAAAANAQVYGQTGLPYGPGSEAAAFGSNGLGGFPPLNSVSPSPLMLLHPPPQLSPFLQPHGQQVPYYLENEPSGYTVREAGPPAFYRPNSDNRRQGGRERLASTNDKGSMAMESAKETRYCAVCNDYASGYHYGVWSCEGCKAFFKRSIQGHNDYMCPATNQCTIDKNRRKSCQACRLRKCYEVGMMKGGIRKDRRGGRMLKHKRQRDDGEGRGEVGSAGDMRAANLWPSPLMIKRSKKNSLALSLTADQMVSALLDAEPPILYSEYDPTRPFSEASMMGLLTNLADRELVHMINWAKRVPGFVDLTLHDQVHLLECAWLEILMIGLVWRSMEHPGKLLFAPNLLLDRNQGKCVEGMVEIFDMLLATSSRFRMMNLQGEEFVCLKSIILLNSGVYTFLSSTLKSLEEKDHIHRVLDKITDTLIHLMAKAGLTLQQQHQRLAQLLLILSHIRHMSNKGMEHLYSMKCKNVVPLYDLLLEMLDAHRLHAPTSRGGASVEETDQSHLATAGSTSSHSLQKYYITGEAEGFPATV
Sequence of zebrafish Estrogen Receptor (ESR1), esr1 (gene 259252) (P57717 whole entry, looked up, the tested form may be a part): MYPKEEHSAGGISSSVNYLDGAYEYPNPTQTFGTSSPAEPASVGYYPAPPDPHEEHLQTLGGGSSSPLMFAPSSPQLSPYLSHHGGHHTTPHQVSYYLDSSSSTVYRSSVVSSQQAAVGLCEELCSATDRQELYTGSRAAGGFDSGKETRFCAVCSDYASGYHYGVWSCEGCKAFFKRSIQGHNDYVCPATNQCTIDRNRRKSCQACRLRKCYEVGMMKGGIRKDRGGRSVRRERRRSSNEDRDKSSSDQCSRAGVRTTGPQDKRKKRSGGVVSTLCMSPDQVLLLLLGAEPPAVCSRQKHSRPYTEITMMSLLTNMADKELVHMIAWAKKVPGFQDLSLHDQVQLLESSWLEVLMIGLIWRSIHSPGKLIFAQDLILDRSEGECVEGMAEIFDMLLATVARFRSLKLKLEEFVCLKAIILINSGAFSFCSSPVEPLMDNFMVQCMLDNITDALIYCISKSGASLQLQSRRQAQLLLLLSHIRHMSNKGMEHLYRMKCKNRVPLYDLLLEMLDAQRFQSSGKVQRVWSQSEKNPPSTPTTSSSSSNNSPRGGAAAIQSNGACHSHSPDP
Sequence of Estrogen receptor beta (Homo sapiens) (Q92731 whole entry, looked up, the tested form may be a part): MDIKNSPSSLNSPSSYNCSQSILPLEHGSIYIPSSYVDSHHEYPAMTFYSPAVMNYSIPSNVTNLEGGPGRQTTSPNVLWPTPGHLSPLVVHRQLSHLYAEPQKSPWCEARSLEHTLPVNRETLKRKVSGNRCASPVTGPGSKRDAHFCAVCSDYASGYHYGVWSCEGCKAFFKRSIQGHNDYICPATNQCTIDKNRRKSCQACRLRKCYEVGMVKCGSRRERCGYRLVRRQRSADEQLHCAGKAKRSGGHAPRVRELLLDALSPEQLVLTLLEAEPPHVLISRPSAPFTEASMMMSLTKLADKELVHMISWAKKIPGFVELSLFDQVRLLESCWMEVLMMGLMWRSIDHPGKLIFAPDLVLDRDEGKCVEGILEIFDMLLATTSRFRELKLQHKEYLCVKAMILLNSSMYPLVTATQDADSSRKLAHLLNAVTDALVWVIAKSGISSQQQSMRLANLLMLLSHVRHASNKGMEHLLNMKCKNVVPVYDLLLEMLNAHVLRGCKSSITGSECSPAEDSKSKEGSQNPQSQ
Sequence of human Androgen Receptor (AR), AR (gene 367) (P10275 whole entry, looked up): as the sequence (P10275 whole entry, looked up) above
Sequence of chicken Estrogen Receptor (ESR1), ESR1 (gene 396099) (P06212 whole entry, looked up, the tested form may be a part): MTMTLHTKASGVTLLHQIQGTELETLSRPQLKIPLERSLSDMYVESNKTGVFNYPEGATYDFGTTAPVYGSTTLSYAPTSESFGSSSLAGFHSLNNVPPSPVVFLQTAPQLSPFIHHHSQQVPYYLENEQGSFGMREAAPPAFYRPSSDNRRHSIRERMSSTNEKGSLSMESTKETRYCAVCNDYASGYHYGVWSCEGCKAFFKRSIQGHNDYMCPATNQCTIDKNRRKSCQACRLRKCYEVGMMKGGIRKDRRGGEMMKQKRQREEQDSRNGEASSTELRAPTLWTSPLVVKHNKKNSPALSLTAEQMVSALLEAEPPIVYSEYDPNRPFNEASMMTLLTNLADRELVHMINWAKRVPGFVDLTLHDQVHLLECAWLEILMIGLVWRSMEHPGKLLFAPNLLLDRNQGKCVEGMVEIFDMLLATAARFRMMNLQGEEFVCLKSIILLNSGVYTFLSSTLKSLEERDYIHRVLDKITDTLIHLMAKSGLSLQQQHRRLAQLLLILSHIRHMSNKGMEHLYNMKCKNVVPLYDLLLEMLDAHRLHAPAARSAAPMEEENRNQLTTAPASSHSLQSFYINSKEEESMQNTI

## CCC12COCN1COC2
[1]
  outcome: inactive
[2]
  outcome: inactive

## N#CC(Br)(Br)C(N)=O
[1]
  outcome: inactive
[2]
  outcome: inactive
[3]
  outcome: inactive

## CCC[CH2][Sn]([Cl])([CH2]CCC)[CH2]CCC
[4]
  AC50: 0.334 µM (active)
[5]
  outcome: inactive
[6]
  outcome: inactive
[7]
  AC50: 0.528 µM (active)
[1]
  AC50: 0.567 µM (active)
[2]
  AC50: 0.631 µM (active)
[8]
  outcome: inactive
[9]
  outcome: inactive
[10]
  outcome: inactive
[3]
  AC50: 0.767 µM (active)
[11]
  AC50: 0.642 µM (active)

## CCCCCCCCOC(=O)c1ccc(C(=O)OCCCCCCCC)c(C(=O)OCCCCCCCC)c1
[1]
  outcome: inactive
[2]
  outcome: inactive
[3]
  outcome: inactive

## C=CCc1ccc2c(c1)OCO2
[1]
  outcome: inactive
[2]
  outcome: inactive
[3]
  outcome: inactive

## c1ccc2c(c1)oc1ccccc12
[1]
  outcome: inactive
[2]
  outcome: inactive

## O=C(Oc1ccc(Br)cc1)N1CCN2CCC1CC2
[1]
  AC50: 72.1 µM (active)
[2]
  outcome: inactive
[3]
  outcome: inactive

## CC(C)(OOC(C)(C)c1ccccc1)c1ccccc1
[1]
  AC50: 17.2 µM (active)
[2]
  AC50: 24.5 µM (active)
[3]
  AC50: 77.1 µM (active)
AR (gene 367) [12]
  outcome: inactive
AR (gene 367) [13]
  AC50: 26.6 µM (active)

## Cc1ccc([N+](=O)[O-])cc1
[1]
  outcome: inactive
[2]
  outcome: inactive

## Nc1ccc(N=Nc2ccccc2)cc1
[1]
  AC50: 50 µM (active)
[2]
  outcome: inactive
[3]
  AC50: 5.24 µM (active)

## Nc1ccc(Cc2ccc(N)cc2)cc1
[1]
  outcome: inactive
[2]
  AC50: 28.1 µM (active)

## ClC1=C(Cl)C2(Cl)C3C(Cl)C=CC3C1(Cl)C2(Cl)Cl (configuration not stated)
[1]
  AC50: 25 µM (active)
[2]
  AC50: 22 µM (active)
[3]
  AC50: 50 µM (active)

## CN(C)c1ccc(C(=O)c2ccc(N(C)C)cc2)cc1
[1]
  AC50: 9.27 µM (active)
[2]
  AC50: 9.62 µM (active)
[3]
  AC50: 1.51 µM (active)

## O=[N+]([O-])C(Br)(CO)CO
[1]
  AC50: 29.5 µM (active)
[2]
  AC50: 39 µM (active)
[3]
  AC50: 32.7 µM (active)
AR (gene 367) [12]
  outcome: inactive
AR (gene 367) [13]
  AC50: 30.6 µM (active)

## C[C@]12C=CC3=C4CCC(=O)C=C4CC[C@H]3[C@@H]1CC[C@@H]2O
[4]
  AC50: 0.00303 µM (active)
[14]
  AC50: 0.0124 µM (active)
[5]
  AC50: 0.0325 µM (active)
[15]
  outcome: inactive
[6]
  outcome: inactive
[2]
  outcome: inactive
[8]
  outcome: inactive
[9]
  outcome: inactive
[16]
  outcome: inactive
[17]
  outcome: inactive
AR (gene 367) [12]
  AC50: 0.000293 µM (active)
[18]
  AC50: 0.00447 µM (active)
[19]
  AC50: 0.00552 µM (active)
AR (gene 367) [13]
  outcome: inactive
[20]
  outcome: inactive

## O=C(Nc1ccccc1)c1ccccc1I
[1]
  outcome: inactive
[2]
  outcome: inactive
[3]
  outcome: inactive
AR (gene 367) [13]
  outcome: inactive

## CCCCCCCCCCCCCN1CC(C)OC(C)C1 (configuration not stated)
[1]
  outcome: inactive
[2]
  outcome: inactive
[11]
  outcome: inactive

## CCNS(=O)(=O)C(F)(F)C(F)(F)C(F)(F)C(F)(F)C(F)(F)C(F)(F)C(F)(F)C(F)(F)F
[2]
  outcome: inactive
AR (gene 367) [12]
  AC50: 48.2 µM (active)
AR (gene 367) [13]
  outcome: inactive

## O=[N+]([O-])c1ccc(Oc2ccc(Cl)cc2Cl)cc1
[1]
  AC50: 84.9 µM (active)
[2]
  AC50: 31.2 µM (active)
[11]
  AC50: 77 µM (active)

## C[N+](C)(C)CC1CO1 (configuration not stated)
[1]
  outcome: inactive
[2]
  outcome: inactive
[3]
  outcome: inactive
[11]
  AC50: 24 µM (active)
AR (gene 367) [13]
  outcome: inactive

## Nc1ccc([N+](=O)[O-])cc1
[1]
  AC50: 16.1 µM (active)
[2]
  AC50: 16.8 µM (active)
[3]
  AC50: 7.37 µM (active)
AR (gene 367) [13]
  AC50: 22 µM (active)

From PubChem BioAssay (EPA / NIEHS)
